From ChEMBL document CHEMBL1961873, “Compounds: GSK PKIS; Assays: Nanosyn kinase panel” (2012)

What was measured:
[1] = biological target: T1, Inhibitor of nuclear factor kappa-B kinase subunit epsilon (Homo sapiens) (UniProt Q14164); settings: at 1 µM;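 note: reported values are averaged percent inhibition figures against human IKKε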
T1 sequence (whole entry): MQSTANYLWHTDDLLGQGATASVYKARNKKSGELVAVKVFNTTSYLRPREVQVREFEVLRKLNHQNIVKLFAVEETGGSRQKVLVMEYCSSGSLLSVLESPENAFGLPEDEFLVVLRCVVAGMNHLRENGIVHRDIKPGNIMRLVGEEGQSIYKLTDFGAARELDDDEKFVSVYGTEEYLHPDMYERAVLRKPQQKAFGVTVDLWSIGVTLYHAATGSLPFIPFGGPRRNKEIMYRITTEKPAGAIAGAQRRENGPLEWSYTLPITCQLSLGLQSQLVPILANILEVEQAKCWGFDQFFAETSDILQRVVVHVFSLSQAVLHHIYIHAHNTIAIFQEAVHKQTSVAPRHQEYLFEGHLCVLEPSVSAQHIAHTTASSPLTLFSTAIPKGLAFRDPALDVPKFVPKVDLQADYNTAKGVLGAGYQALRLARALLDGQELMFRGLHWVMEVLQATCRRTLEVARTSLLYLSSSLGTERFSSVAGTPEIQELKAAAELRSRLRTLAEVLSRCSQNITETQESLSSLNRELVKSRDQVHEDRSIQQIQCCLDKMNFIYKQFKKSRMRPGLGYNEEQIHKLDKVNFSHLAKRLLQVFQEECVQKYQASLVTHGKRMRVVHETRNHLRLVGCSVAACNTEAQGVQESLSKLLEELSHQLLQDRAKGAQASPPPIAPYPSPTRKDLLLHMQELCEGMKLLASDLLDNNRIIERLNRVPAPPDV

[2] = biological target: T2, Serine/threonine-protein kinase Nek1 (Homo sapiens) (UniProt Q96PY6); settings: at 0.1 µM
T2 sequence (whole entry): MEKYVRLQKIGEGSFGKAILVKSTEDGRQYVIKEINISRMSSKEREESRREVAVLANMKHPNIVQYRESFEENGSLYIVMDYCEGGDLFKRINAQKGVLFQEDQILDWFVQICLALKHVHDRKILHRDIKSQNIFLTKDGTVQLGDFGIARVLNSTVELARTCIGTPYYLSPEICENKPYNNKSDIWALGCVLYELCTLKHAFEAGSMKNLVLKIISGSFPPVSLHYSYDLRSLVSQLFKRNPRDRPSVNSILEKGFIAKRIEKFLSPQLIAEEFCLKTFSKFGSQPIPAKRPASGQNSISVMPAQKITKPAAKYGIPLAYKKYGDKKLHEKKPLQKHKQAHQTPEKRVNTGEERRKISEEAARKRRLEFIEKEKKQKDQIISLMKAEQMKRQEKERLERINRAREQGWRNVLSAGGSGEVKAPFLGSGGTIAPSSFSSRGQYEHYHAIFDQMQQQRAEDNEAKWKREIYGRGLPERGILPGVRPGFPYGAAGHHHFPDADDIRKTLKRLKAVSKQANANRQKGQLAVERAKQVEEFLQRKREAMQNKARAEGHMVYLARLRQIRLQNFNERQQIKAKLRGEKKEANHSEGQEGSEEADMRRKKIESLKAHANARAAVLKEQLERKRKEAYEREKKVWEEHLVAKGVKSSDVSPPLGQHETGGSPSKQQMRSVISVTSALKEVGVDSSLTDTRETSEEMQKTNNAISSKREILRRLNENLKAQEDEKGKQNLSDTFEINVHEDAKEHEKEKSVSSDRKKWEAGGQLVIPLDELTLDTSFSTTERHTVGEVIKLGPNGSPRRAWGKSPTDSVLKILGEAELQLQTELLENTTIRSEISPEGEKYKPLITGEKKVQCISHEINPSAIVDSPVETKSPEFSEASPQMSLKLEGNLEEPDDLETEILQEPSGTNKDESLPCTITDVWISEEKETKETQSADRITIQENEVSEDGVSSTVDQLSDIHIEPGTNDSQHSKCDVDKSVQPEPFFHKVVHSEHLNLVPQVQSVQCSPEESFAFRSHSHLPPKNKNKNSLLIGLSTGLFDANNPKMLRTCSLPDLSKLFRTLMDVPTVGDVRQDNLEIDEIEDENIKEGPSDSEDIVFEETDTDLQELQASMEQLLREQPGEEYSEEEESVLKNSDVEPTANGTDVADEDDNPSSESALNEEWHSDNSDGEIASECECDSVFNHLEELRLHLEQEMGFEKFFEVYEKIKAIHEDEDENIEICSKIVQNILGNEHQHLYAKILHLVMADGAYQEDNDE

[3] = biological target: T2, Serine/threonine-protein kinase Nek1 (Homo sapiens); settings: at 1 µM
[4] = biological target: T3, Serine/threonine-protein kinase Nek2 (Homo sapiens) (UniProt P51955); settings: at 0.1 µM
T3 sequence (whole entry): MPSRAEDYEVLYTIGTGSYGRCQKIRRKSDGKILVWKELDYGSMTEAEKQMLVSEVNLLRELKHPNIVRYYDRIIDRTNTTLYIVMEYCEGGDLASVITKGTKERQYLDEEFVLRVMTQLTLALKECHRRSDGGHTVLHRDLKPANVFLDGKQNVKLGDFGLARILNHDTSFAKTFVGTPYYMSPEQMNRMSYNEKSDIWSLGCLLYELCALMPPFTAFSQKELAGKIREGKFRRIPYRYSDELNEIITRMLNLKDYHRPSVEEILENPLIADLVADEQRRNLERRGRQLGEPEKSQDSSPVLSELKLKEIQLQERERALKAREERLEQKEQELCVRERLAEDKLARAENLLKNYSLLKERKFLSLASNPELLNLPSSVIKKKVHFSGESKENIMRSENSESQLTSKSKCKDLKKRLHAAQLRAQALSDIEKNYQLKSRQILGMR

[5] = biological target: T3, Serine/threonine-protein kinase Nek2 (Homo sapiens); settings: at 1 µM
[6] = biological target: Serine/threonine-protein kinase Nek6 (Homo sapiens) (UniProt Q9HC98); settings: at 0.1 µM
[7] = biological target: Serine/threonine-protein kinase Nek6 (Homo sapiens) (UniProt Q9HC98); settings: at 1 µM
[8] = biological target: Serine/threonine-protein kinase Nek7 (Homo sapiens) (UniProt Q8TDX7); settings: at 0.1 µM
[9] = biological target: Serine/threonine-protein kinase Nek7 (Homo sapiens) (UniProt Q8TDX7); settings: at 1 µM
[10] = biological target: T4, Serine/threonine-protein kinase Nek9 (Homo sapiens) (UniProt Q8TD19); settings: at 0.1 µM
T4 sequence (whole entry): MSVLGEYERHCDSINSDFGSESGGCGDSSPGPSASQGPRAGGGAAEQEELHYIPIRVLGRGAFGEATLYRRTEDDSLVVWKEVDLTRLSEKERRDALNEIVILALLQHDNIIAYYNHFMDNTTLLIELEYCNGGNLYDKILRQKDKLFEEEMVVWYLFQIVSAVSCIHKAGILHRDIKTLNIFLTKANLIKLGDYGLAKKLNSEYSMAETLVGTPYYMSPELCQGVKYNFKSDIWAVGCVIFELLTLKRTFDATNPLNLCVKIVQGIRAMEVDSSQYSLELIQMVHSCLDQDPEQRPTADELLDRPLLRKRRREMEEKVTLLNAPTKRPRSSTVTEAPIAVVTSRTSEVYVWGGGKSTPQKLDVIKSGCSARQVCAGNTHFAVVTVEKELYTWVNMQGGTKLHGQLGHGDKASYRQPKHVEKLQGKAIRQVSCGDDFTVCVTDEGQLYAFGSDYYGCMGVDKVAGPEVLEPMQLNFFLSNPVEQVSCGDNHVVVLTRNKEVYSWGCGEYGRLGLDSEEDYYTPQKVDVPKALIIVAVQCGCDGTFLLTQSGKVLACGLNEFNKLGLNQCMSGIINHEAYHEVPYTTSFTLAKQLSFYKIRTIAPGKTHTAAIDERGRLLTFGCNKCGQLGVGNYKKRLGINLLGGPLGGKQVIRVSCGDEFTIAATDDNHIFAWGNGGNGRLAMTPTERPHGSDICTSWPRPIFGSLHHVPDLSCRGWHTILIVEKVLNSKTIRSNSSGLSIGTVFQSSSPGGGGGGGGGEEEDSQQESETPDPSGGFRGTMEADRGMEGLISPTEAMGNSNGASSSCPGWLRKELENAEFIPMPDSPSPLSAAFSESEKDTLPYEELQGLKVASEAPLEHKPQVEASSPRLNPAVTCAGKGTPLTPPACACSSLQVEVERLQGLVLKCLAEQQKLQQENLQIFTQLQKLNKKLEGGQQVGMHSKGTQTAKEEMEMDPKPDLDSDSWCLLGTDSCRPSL

[11] = biological target: T4, Serine/threonine-protein kinase Nek9 (Homo sapiens); settings: at 1 µM
[12] = biological target: Serine/threonine-protein kinase PLK1 (Homo sapiens) (UniProt P53350); settings: at 0.1 µM
[13] = biological target: Serine/threonine-protein kinase PLK1 (Homo sapiens) (UniProt P53350); settings: at 1 µM
[14] = biological target: T5, Dual specificity protein kinase TTK (Homo sapiens) (UniProt P33981); settings: at 0.1 µM
T5 sequence (whole entry): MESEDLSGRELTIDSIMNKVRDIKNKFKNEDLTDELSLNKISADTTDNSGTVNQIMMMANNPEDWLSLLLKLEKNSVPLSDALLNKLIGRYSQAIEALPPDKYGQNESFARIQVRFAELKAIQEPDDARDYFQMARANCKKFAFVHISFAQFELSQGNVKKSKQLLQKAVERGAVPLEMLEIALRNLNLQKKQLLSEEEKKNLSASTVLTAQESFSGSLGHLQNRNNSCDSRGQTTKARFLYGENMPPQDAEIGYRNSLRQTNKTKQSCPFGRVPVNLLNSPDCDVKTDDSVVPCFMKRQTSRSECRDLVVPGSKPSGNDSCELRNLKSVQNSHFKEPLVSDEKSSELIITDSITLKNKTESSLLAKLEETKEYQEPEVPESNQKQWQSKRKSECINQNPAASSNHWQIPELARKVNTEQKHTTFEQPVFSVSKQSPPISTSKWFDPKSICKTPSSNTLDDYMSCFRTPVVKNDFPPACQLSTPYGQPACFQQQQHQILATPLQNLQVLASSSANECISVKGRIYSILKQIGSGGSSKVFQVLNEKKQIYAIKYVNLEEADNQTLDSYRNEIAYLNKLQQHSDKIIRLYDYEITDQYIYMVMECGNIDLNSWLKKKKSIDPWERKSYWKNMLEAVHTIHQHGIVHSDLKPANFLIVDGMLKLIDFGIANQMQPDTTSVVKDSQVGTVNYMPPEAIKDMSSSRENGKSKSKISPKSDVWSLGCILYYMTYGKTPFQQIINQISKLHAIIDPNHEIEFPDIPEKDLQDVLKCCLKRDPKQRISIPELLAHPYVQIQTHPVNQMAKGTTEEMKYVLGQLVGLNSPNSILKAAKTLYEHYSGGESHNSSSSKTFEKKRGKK

[15] = system: T6, Receptor-type tyrosine-protein kinase FLT3 (Homo sapiens), P36888 [D835Y]; settings: at 1 µM
T6 sequence (whole entry): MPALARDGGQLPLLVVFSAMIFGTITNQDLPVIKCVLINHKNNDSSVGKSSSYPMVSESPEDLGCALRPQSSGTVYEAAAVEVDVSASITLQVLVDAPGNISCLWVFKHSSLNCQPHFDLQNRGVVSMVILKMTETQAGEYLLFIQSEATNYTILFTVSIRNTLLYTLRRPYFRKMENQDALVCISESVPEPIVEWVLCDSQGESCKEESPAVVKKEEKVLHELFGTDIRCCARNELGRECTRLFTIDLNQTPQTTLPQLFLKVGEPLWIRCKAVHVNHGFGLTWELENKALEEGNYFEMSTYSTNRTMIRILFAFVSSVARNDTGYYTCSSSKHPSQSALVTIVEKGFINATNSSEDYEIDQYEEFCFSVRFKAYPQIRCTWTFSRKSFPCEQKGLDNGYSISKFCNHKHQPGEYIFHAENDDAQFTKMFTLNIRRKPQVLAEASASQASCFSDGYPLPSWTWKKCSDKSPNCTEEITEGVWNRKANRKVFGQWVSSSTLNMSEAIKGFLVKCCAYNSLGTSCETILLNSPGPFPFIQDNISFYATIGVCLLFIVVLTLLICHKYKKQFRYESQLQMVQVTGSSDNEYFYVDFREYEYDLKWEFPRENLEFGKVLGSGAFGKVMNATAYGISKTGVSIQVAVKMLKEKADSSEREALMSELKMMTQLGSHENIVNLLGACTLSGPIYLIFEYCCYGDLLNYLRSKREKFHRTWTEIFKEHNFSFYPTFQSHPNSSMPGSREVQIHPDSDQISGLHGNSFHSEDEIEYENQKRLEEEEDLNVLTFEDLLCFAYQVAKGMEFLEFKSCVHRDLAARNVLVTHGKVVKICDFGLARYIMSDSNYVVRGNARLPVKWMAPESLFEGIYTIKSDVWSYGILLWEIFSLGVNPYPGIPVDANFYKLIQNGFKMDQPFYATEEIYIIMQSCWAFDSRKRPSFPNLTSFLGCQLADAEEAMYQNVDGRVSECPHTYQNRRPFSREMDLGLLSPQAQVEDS

[16] = biological target: Vascular endothelial growth factor receptor 3 (Homo sapiens) (UniProt P35916); settings: at 0.1 µM
[17] = biological target: Vascular endothelial growth factor receptor 3 (Homo sapiens) (UniProt P35916); settings: at 1 µM
[18] = biological target: Macrophage colony-stimulating factor 1 receptor (Homo sapiens) (UniProt P07333); settings: at 0.1 µM
[19] = biological target: Macrophage colony-stimulating factor 1 receptor (Homo sapiens) (UniProt P07333); settings: at 1 µM
[20] = biological target: Tyrosine-protein kinase Fyn (Homo sapiens) (UniProt P06241); settings: at 0.1 µM
Chain of Tyrosine-protein kinase Fyn (Homo sapiens) (P06241 2-537 limits assumed): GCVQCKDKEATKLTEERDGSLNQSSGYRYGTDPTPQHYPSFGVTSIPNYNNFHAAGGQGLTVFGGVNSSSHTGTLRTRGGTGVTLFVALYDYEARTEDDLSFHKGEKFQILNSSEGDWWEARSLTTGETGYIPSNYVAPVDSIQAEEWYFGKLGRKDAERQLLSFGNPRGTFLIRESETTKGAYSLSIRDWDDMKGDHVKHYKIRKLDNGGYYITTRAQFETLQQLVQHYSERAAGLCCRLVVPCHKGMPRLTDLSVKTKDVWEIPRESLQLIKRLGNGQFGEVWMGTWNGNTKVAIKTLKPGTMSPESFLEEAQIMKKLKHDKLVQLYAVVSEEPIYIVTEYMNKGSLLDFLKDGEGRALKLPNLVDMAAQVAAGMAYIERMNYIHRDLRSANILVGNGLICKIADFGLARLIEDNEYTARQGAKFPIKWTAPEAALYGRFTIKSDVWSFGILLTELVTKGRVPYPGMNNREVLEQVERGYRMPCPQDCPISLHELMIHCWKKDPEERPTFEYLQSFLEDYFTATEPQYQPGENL

Chain of Serine/threonine-protein kinase Nek7 (Homo sapiens) (Q8TDX7 whole entry, looked up): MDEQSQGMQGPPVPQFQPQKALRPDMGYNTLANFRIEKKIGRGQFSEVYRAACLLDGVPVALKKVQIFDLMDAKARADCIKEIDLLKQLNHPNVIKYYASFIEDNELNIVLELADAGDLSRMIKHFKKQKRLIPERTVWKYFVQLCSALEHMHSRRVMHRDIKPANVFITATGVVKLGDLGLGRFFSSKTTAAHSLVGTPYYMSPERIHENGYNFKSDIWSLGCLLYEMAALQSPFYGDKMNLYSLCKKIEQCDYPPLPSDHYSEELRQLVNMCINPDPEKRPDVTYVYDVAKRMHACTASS
Chain of Vascular endothelial growth factor receptor 3 (Homo sapiens) (P35916 whole entry): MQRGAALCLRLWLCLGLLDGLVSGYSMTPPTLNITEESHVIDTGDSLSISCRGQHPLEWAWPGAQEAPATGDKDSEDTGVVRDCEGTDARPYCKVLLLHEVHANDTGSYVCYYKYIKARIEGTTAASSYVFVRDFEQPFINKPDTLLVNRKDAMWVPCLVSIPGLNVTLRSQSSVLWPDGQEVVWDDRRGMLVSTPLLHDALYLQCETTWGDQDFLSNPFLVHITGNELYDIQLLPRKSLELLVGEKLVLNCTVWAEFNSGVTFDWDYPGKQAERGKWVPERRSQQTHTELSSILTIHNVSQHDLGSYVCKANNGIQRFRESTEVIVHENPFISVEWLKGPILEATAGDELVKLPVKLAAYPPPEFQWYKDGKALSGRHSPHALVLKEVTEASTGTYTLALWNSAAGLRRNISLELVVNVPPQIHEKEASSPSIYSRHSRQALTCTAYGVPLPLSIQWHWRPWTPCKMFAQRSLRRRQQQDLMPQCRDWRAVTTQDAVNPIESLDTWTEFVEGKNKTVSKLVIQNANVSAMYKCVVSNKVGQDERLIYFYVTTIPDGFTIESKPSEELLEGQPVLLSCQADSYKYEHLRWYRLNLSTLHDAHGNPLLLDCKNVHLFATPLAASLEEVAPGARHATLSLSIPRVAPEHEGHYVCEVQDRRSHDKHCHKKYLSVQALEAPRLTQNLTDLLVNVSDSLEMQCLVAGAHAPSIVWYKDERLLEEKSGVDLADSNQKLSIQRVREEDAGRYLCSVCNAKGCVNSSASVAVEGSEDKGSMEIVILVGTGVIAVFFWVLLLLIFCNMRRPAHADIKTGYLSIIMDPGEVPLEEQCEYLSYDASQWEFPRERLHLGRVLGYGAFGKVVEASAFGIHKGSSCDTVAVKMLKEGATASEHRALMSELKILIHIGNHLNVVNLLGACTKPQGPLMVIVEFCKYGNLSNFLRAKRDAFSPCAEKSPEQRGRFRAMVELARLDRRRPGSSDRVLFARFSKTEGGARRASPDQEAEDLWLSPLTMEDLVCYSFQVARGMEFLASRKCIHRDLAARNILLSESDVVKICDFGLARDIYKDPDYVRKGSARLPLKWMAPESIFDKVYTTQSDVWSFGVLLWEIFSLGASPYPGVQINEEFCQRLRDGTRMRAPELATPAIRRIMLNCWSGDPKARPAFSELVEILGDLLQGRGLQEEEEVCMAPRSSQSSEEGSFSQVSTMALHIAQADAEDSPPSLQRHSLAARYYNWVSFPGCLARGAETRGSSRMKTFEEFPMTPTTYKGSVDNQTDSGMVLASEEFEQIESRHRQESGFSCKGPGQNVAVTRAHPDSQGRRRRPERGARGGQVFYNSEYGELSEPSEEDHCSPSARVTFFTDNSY
Chain of Serine/threonine-protein kinase Nek6 (Homo sapiens) (Q9HC98 whole entry): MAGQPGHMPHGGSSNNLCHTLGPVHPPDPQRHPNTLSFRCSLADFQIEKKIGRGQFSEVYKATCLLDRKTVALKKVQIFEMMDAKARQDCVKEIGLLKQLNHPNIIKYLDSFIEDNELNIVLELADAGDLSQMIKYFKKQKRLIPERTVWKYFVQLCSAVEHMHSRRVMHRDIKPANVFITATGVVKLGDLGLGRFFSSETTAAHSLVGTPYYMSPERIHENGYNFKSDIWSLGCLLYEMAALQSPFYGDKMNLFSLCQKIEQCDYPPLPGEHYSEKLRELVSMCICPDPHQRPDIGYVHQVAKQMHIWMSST
Chain of Serine/threonine-protein kinase PLK1 (Homo sapiens) (P53350 whole entry): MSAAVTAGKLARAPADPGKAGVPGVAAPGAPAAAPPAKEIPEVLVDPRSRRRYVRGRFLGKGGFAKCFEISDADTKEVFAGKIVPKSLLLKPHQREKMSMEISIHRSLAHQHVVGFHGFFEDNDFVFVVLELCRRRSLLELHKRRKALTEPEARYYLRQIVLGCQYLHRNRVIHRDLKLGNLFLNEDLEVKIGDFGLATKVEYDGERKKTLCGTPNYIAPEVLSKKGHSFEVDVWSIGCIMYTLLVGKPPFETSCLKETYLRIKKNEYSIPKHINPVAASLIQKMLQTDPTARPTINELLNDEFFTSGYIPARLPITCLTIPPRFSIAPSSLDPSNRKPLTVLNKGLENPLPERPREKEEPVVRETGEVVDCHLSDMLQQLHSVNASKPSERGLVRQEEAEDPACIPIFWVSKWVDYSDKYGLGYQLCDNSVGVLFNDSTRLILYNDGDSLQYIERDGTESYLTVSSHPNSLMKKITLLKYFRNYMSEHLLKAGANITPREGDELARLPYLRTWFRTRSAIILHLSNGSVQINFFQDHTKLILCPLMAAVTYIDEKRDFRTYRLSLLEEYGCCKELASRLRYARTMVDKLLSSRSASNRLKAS
Chain of Macrophage colony-stimulating factor 1 receptor (Homo sapiens) (P07333 whole entry): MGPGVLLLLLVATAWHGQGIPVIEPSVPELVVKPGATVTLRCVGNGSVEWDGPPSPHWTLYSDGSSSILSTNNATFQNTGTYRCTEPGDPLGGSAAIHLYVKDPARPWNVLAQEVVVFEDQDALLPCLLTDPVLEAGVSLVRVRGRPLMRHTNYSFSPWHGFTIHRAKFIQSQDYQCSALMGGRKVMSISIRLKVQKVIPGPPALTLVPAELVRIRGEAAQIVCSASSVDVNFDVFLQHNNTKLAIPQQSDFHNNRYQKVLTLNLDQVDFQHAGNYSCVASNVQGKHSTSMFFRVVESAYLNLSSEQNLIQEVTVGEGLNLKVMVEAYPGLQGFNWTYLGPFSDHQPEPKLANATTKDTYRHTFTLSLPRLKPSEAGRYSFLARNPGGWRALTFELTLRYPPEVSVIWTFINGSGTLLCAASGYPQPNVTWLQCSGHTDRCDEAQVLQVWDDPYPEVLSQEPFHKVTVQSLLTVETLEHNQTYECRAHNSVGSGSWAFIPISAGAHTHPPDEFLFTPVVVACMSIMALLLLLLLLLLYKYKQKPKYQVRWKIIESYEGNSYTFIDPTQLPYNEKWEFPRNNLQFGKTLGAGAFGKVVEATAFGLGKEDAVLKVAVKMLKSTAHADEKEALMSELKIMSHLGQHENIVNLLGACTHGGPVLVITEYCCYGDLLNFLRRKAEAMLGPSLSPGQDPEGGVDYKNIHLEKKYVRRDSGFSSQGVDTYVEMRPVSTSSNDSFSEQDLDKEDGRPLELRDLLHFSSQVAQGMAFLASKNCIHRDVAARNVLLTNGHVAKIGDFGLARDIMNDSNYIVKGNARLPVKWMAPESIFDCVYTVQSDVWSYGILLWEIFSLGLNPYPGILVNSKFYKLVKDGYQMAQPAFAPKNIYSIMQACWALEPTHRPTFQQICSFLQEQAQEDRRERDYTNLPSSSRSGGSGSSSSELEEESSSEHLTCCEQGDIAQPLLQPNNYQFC

Compound | inhibition [1] [%] | inhibition [2] [%] | inhibition [3] [%] | inhibition [4] [%] | inhibition [5] [%] | inhibition [6] [%] | inhibition [7] [%] | inhibition [8] [%] | inhibition [9] [%] | inhibition [10] [%] | inhibition [11] [%] | inhibition [12] [%] | inhibition [13] [%] | inhibition [14] [%] | inhibition [15] [%] | inhibition [16] [%] | inhibition [17] [%] | inhibition [18] [%] | inhibition [19] [%] | inhibition [20] [%]
COc1cccc(COc2cc(-n3cnc4ccccc43)sc2C(N)=O)c1 | -7.06 | 0.41 | 4.13 | 8.56 | 1.43 | 1.63 | -0.37 | 0.3 | 0.66 | 0.4 | 8.39 | 66.5 | 92.2 | 3.72 | -4.13 | -2.19 | 4.75 | -8.31 | -1.4 | 0
NS(=O)(=O)c1ccc(-c2ccc3c(NC(=O)C4CC4)n[nH]c3c2)cc1 | 3.02 | 1.11 | 1.6 | 3.54 | 2.84 | 1.03 | 0.35 | 2.6 | 1.74 | 5.05 | 3.68 | 2.16 | 2.23 | 2.82 | 8.24 | 0.96 | 1.51 | 0.18 | 1.78 | 1.45
NC(=O)c1sc(-n2cnc3cc(C(F)(F)F)ccc32)cc1OCc1ccccc1Br | 3.62 | 1.03 | 1.9 | 2.62 | 3.63 | -1.58 | -0.03 | -3.9 | 3.69 | 8.36 | 10.3 | 21 | 69.5 | 2.94 | 4.97 | 2.24 | 4.4 | -0.7 | 3.85 | 2.13
